High-throughput results as filed in PubChem.
JMJD2E inh: qHTS Assay for Inhibitors of Human Jumonji Domain Containing 2E (JMJD2E) | Lysine-specific demethylase 4E (Homo sapiens), B2RXH2 | JMJD2E catalytic domain, FDH-coupled NADH fluorescence (FDH is formaldehyde dehydrogenase) | Potency, µM (series often up to 57.1 µM), without a hit: top-dose activity change, negative = inhibition, most hits filed as inhibitors | 230,000 compounds, 1.6% hits | AID 2147, 2009; active means well fitted inhibition curve with a large enough effect, not every such curve was filed as active; inconclusive means small, poorly fitted or top-dose-only effect, or another doubt; inactive means no such curve, though single readings can be large or run the other way;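 further: potency means the concentration at half of the fitted maximal effect; 0% = wells with enzyme and -100% = buffer wells without enzyme; nearly all actives have a fitted effect of over 50% in size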
Lamin A splicing: qHTS Assay for Modulators of Lamin A Splicing; HeLa LMNA splicing GFP/RFP minigene ratio, 48 h; Potency, µM (highest dose often 46.1 µM), for the others: at the highest dose ratio change, negative = inhibition, actives largely listed as inhibitors; 200,000 compounds, 0.01% hits; active means well fitted inhibition curve with a large enough effect in the signal ratio, with a control signal flat, not every such curve was filed as active; inconclusive means small, poorly fitted or top-dose-only effect, or effect the other way, or a change in a side signal; the % refers to the signal ratio; further: potency means the concentration at half of the fitted maximal effect; on the % scale 0 is the no-effect control and ±100 the full control effect
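S3 HeLa stable clones carrying a lamin A-EGFP splicing minigene plus DsRed2 were seeded at 600 cells/well in Opti-MEM with 2% FBS, pin-dosed and incubated 48 h at 37°C. Acumen cytometry (488 nm) gave the GFP/RFP total-intensity ratio.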
Tau fibril FP: qHTS for Inhibitors of Tau Fibril Formation, Fluorescence Polarization; Microtubule-associated protein tau (Homo sapiens), P10636; K18 P301L tau heparin fibrillization, Alexa594 FP, 6 h; Potency, µM (titrated, usually from 57.7 µM), inactives show at the highest dose activity, negative = inhibition, usual class: inhibitors; 280,000 compounds, 0.39% hits; AID 1468, 2008; further: potency means the concentration at half of the fitted maximal effect; on the % scale 0 is the no-effect control and ±100 the full control effect; nearly all actives have a fitted effect of over 55% in size
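Read-out: fluorescence polarization of Alexa 594-labeled tau (0.24 uM), 555 nm excitation, 632 nm emission. Mixtures held 15 uM unlabeled K18 P301L, compound and 20 uM heparin, pH 7 acetate buffer, incubated 6 hr at 37 C.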
Tau fluor counter: Counterscreen qHTS for Inhibitors of Tau Fibril Formation, Fluorescence Polarization; tau K18 P301L Alexa594 fluorescence, heparin fibrillization; 280,000 compounds, 0.93% hits; AID 1463, 2008; Potency, µM (top dose mostly 57.7 µM), for the others: at the highest dose activity change, negative = decrease; further: potency means the concentration at half of the fitted maximal effect; on the % scale 0 is the no-effect control and ±100 the full control effect; nearly all actives have a fitted effect of over 55% in size
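Human K18 P301L tau (15 uM unlabeled plus 0.24 uM Alexa 594-labeled, final) in 100 mM sodium acetate pH 7 was mixed with compound and 20 uM heparin and incubated 6 hr at 37 C.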
Tau ThT inhib: qHTS for Inhibitors of Tau Fibril Formation, Thioflavin T Binding. 270,000 compounds, 2.1% hits. Microtubule-associated protein tau (Homo sapiens), P10636. recombinant tau K18 P301L (four-repeat tau fragment), heparin-induced fibrillization, ThT fluorescence. Potency, µM (titrated, usually from 57.4 µM), inactives show top-dose activity, negative = inhibition, hits mostly inhibitors; further: potency means the concentration at half of the fitted maximal effect; on the % scale 0 is the no-effect control and ±100 the full control effect; nearly all actives have a fitted effect of over 55% in size
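Aggregation was driven by heparin (20 uM final) acting on recombinant tau […] bearing P301L in 100 mM sodium acetate pH 7; fibrils were detected with Thioflavin T.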
CBFb RUNX1 block: qHTS Assay for Compounds Blocking the Interaction Between CBF-beta and RUNX1 for the Treatment of Acute Myeloid Leukemia. Runt-related transcription factor 1 (Homo sapiens) + Core-binding factor subunit beta …. AlphaScreen CBFb-His/RUNX1-biotin binding, biochemical. Potency, µM (doses to about 59.8 µM), for the others: at the top dose activity, negative = inhibition, usual class: inhibitors. 230,000 tested, under 10 active. AID 1477, 2009; further: % of control where 0% means no effect
Target sequence (Q01196 whole entry, looked up): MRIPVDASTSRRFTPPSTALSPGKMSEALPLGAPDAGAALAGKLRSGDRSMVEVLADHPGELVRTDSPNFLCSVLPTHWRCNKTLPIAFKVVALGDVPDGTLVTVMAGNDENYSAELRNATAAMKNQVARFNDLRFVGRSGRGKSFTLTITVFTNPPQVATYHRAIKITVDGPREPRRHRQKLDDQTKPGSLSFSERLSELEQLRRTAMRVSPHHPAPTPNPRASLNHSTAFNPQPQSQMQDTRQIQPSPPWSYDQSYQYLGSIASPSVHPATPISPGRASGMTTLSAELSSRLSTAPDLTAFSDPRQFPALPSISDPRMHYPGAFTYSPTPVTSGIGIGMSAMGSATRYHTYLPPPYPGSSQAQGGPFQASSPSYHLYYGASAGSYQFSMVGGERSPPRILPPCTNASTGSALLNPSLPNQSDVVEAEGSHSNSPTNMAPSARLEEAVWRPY
Target sequence (Q13951 whole entry, looked up): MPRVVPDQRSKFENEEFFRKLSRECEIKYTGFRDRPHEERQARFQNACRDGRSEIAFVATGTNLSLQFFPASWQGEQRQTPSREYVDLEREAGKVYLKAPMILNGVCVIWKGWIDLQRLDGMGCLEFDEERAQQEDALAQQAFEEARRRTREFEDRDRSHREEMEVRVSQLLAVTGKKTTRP
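Room-temperature protein-protein interaction test with 30 nM each of His-tagged CBF-beta and biotinylated RUNX1, 15 min with compound, then 90 min with nickel plus streptavidin beads. Signal read in AlphaScreen mode.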
* hit, by the source's call; ? = inconclusive; nt = no result given; [ ] = dose if it differs, or a comment. A selection: hits, their analogues and other compounds. The true share with any hit is near 3.2%. Unless noted, the call rests on the fitted dose curve; in most records, active means well fitted curve in the direction sought with a large enough effect; inconclusive means small, poorly fitted or top-dose-only effect, or another doubt; inactive means no such curve, though single readings can be large; an effect the other way counts as inactive or inconclusive.

SMILES	JMJD2E inh	Lamin A splicing	Tau fibril FP	Tau fluor counter	Tau ThT inhib	CBFb RUNX1 block
CN1CCC/C1=C1/C(=O)N(c2ccccc2)N=C1NC(=O)Nc1cccc(Cl)c1	-7%	-1%[46 µM]	?	?	8.9µM*	3%
CCCCc1nc2c(c3c1C[C@H](C)OC3)CN(C(=O)Nc1ccc(OC)cc1)CC2	8%[11.4 µM]	-6%[9.22 µM]	3%[11.6 µM]	0%[11.6 µM]	3%[11.5 µM]	-4%[13.1 µM]
O=C(/C=C/c1ccc(-c2ccccc2[N+](=O)[O-])o1)c1ccco1	-8%	-13%[46 µM]	9%	?	18µM*	-14%
Cc1cc2ccccn2c1C(=O)c1ccncc1	9%	-11%	2%	5%	-17%	-3%
CCN(C(=O)c1nn(C)c2c1CSc1ccccc1-2)c1cccc(C)c1	nt	nt	-6%	-5%	0%	nt
CCOC(=O)c1ccc(Nc2ncccc2[N+](=O)[O-])cc1	-52%	nt	-3%	-29%	2.2µM*	7%
O=c1oc2ccccc2c2oc3cc(O)c(O)cc3c12	28µM*	nt	?	?	?	-16%
COC(=O)C1=C[C@@H](C(=O)OC)[C@@H]2C3=C(C(=O)C2(C)C)[C@H](c2ccccc2)[C@@H]2C(=O)N(c4ccccc4)C(=O)[C@@H]2[C@@H]3C1	nt	nt	nt	nt	nt	6%
COc1ccccc1Nc1c2c(nc3ccc(NC(=O)c4ccc(N(C)C)cc4)cc13)CCCC2	nt	nt	0%	11µM*[quencher]	16µM*	nt
O=C1NN(c2ccc(F)c(Cl)c2)C(=O)/C1=C\c1cccc(OC(=O)c2cccs2)c1	7%	-1%	-11%	?	20µM*	-7%
COc1cc(N=Nc2cccc(S(N)(=O)=O)c2)c2ccccc2c1N	?	?	?	10µM*[quencher]	1.6µM*	?
O=C(N/N=C/c1ccc(N2CCCCC2)o1)c1ccccc1	-1%	?	2%	-3%	?	-1%
O=C(CNc1cccc2ccccc12)N/N=C/c1cccc(Oc2ccccc2)c1	28µM*	-19%	?	7.9µM*[quencher]	?	-13%
Cc1ccc(O)c(NC2=C(Cl)C(=O)N(Cc3ccccc3)C2=O)c1	22µM*	nt	?	?	13µM*	?
Cc1ccc(S(=O)(=O)Nc2cccc3ncccc23)cc1	-6%	nt	6%	8%	nt	6%
COc1ccc(N2CCN(c3ccc(-c4nc(-c5cccc(C)c5)no4)cc3[N+](=O)[O-])CC2)cc1	nt	nt	2%	-1%	5%	nt
COc1ccc(C2NC(=O)NC3=C2CCc2ccccc23)cc1 (centres undefined)	?	1%	?	-19%	25µM*	0%
Cc1[nH]c2ccccc2c1/C=N/NC(=O)c1cccs1	-20%	nt	10%	18µM*[quencher]	11µM*	-10%
Cc1ccsc1/C=N/Nc1nc2ccccc2s1	-4%	-16%	?	-2%	8%	-4%
COc1ccc(C2=Nn3c(nnc3-c3ccccc3C)SC2)cc1OC	nt	nt	nt	nt	nt	-7%
COc1ccc(NCc2nnc(SCC(=O)Nc3ccc(OC)cc3)n2C)cc1	2%	11%[46 µM]	1%	0%	-7%	-5%
CCCCCC(=O)Nc1nc(C)c(-c2csc(Nc3ccc(Cl)cc3)n2)s1	?	11%[0.0737 µM]	8%	10µM*[quencher]	11µM*	2%
O=C(Nc1cccc(-c2csc(Nc3ccc(Cl)cc3)n2)c1)c1cc([N+](=O)[O-])cc(C(F)(F)F)c1	2%	nt	5%	7.1µM*[quencher]	?	1%
